Experimental data as given in PubChem BioAssay (EPA / NIEHS).
Results filed as inconclusive are left out. Activity calls are given as the source filed them. How the source made its calls: active means hit-call score of the fitted dose curve at least 0.9, where 1 is the maximum; inconclusive means response in the unintended direction; inactive means score below 0.9.

target: frog Thyroid hormone Receptor alpha (TRa), thra-a (gene 397942) (UniProt P15204); experiment: ATG_frTRa_XSP2: Attagene TRANS-FACTORIAL Multi-Species (XSP2) HepG2 Assay for frog Thyroid hormone Receptor alpha (TRa) (AID 2283839);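 on AC50: AC50 reflects induction of frog TRa-driven reporter mRNA above DMSO baseline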
Sequence (P15204 whole entry, looked up): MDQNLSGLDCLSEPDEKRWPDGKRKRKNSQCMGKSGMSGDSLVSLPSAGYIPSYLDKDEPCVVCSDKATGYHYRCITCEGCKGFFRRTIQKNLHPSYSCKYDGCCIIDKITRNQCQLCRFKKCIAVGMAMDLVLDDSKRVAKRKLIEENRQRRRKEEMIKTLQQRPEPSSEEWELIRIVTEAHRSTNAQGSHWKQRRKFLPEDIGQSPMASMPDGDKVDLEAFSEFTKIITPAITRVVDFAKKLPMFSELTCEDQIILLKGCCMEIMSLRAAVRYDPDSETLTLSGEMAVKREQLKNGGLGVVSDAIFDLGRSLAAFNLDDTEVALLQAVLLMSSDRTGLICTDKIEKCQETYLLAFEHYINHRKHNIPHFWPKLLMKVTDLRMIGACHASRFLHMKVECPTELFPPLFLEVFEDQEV
Experimental: ATG_XSP2_multi-species_TRANS is a cell-based, multiplexed assay created by modifying the existing Attagene TRANS-FACTORIAL system to include a panel of nuclear receptors from some or all the following species: human (Homo sapiens), mouse (Mus musculus), frog (Xenopus laevis), zebrafish (Danio rerio), chicken (Gallus gallus), and turtle (Chrysemys picta). The ECOTOX-FACTORIAL format uses HepG2, a human liver cell line, with measurements taken at 24 hours after chemical dosing in a 24-well plate. Xsp2 included 3 nM 6-alpha-fluorotestosterone and 1.5 nM norgestrel to stimulate the androgen receptor.ATG_frTRa_XSP2 is one of 29 assay components measured or calculated from the ATG_XSP2_multi-species_TRANS assay. It is designed to make measurements of mRNA induction, a form of inducible reporter, as detected with fluorescence intensity signals by Reverse transcription polymerase chain reaction (RT-PCR) and Capillary electrophoresis technology.The assay endpoint ATG_frTRa_XSP2 was analyzed in the positive analysis fitting direction relative to DMSO as the negative control and baseline of activity. Using a type of inducible reporter, measures of mRNA for gain-of-signal activity can be used to understand the reporter gene at the transcription factor-level as they relate to the gene TR. Furthermore, this assay endpoint can be referred to as a primary readout, because this assay has produced multiple assay endpoints where this one serves a reporter gene function. To generalize the intended target to other relatable targets, this assay endpoint is annotated to the nuclear receptor intended target family, where the subfamily is non-steroidal.
Human liver HepG2 cells are transiently transfected with multiple reporter transcription units (MRTUs) in 6-well plates using FuGene 6 reagent (Roche; 3 ml FuGene/1 mg DNA). The MRTU constructs are regulated by a cis-regulating element (promoter). […] A major difference between the CIS and TRANS system is that in CIS activities of endogenous TFs are measured, whereas the TRANS assay evaluates changes in activities of exogenous, chimeric NR-Gal4 proteins. […] At the end of 24 hour incubation, total RNA was isolated using TriZol reagent (Invitrogen). The isolated RNA is then reverse-transcribed using oligo(dT) primer and Mo-MLV reverse transcriptase (Invitrogen) with DNAse I (Ambion) treatment for 30 min. The one-tenth of the produced cDNA was amplified by PCR using Taq DNA polymerase (Invitrogen) and two reporter sequence-specific primers. The PCR products were fluorescently labeled by primer extension with 6-arboxyfluorescein (6-FAM) 5'-labeled reporter sequence-specific primer (2 min at 95 C, 20 s at 68 C and 10 min at 72 C) and these products were digested with 5U of HpaI (New England Biolabs) for 2h at 37 C. The fragments were purified using Qiaquick PCR columns (Qiagen), analyzed on an ABI 3130xL genetic analyzer (Applied Biosystems) with peak positions identified by using a set of X-rhodamine (ROX)-labeled MapMarker1000 molecular weight standards (BioVentures). The raw capillary electrophoresis data was processed using Attagraph software (Attagene).

Compound	AC50	outcome
CC1(C)C(C=C(Cl)Cl)C1C(=O)OC(C#N)c1ccc(F)c(Oc2ccccc2)c1 (stereo not given)	37.1 µM (active)	–
O=S1OCC2C(CO1)C1(Cl)C(Cl)=C(Cl)C2(Cl)C1(Cl)Cl (stereo not given)	–	inactive
CCCN(CCOc1c(Cl)cc(Cl)cc1Cl)C(=O)n1ccnc1	–	inactive
CCCN(CCC)c1c([N+](=O)[O-])cc(C(F)(F)F)cc1[N+](=O)[O-]	–	inactive
O=C(O)C(F)(F)C(F)(F)C(F)(F)C(F)(F)C(F)(F)C(F)(F)C(F)(F)F	–	inactive
COP(=S)(OC)Oc1ccc([N+](=O)[O-])cc1	–	inactive
COP(=S)(OC)Oc1ccc(SC)c(C)c1	–	inactive
Oc1ccc(Cl)cc1Cc1ccccc1	10 µM (active)	–
Oc1cc(Cl)ccc1Oc1ccc(Cl)cc1Cl	2.46 µM (active)	–
CC(C)(C)C(O)/C(=C\c1ccc(Cl)cc1Cl)n1cncn1 (stereo not given)	–	inactive
